Experimental data from PubChem BioAssay (NCI).
Where “and” joins values, the source holds several entries; their conditions need not be identical. Equal values may be shown once. This is part of a sample that, as a whole, favours compounds with a hit. Of some 83,000 tested, about 20% had one in any assay.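 Cell lines were cultured in 96-well plates, exposed to a single compound concentration, and assessed for percent growth 48 hours later.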 Calls of active or inactive are those of the source. The calls were made as follows: active = growth percent below 10; inactive = the rest.

Columns and labels:
Assay in all cases: NCI-60 one-dose screen, 48 h (100 = growth as untreated, 0 = no growth, -100 = all killed)
Settings in all cases: 10 µM unless noted
HCT-15 colon = tested on: HCT-15 colon
SNB-75 CNS = tested on: SNB-75 CNS
SNB-19 CNS = tested on: SNB-19 CNS
U251 CNS = tested on: U251 CNS
PC-3 prostate = tested on: PC-3 prostate
SK-MEL-5 melanoma = tested on: SK-MEL-5 melanoma
UACC-62 melanoma = tested on: UACC-62 melanoma
LOX IMVI melanoma = tested on: LOX IMVI melanoma
SK-MEL-28 melanoma = tested on: SK-MEL-28 melanoma
HT29 colon = tested on: HT29 colon

CCCCCN(CCCCC)CC(O)c1cc2c(c3ccccc13)CCCC2 (centres undefined)
growth (HCT-15 colon): 52.2% (inactive) and 52.1% (inactive)
growth (SNB-75 CNS): 86.9% (inactive) and 70.7% (inactive)
growth (SNB-19 CNS): 88.3% (inactive) and 83.6% (inactive)
growth (U251 CNS): 63% (inactive) and 62% (inactive)
growth (PC-3 prostate): 35.7% (inactive) and 57.9% (inactive)
growth (SK-MEL-5 melanoma): 61.1% (inactive) and 36.3% (inactive)
growth (UACC-62 melanoma): 25.4% (inactive) and 58.2% (inactive)
growth (LOX IMVI melanoma): 43.1% (inactive) and 40.8% (inactive)
growth (SK-MEL-28 melanoma): 89.1% (inactive) and 57.1% (inactive)

O=C(O)CCCCc1ccc([N+](=O)[O-])cc1
growth (HCT-15 colon): 101% (inactive)
growth (HT29 colon): 105% (inactive) and 98.1% (inactive)
growth (SNB-19 CNS): 101% (inactive) and 105% (inactive)
growth (U251 CNS): 97.4% (inactive) and 108% (inactive)
growth (PC-3 prostate): 88.5% (inactive) and 86.5% (inactive)
growth (SK-MEL-5 melanoma): 107% (inactive) and 105% (inactive)
growth (UACC-62 melanoma): 104% (inactive) and 90.4% (inactive)
growth (LOX IMVI melanoma): 92.7% (inactive) and 107% (inactive)
growth (SK-MEL-28 melanoma): 113% (inactive) and 107% (inactive)

Clc1nc(Oc2ccccc2)nc(-c2cn(-c3ccccc3)c3ccccc23)n1
growth (HCT-15 colon): 38.5% (inactive)
growth (HT29 colon): 40.6% (inactive)
growth (U251 CNS): 47.2% (inactive)
growth (PC-3 prostate): 41.3% (inactive)
growth (SK-MEL-5 melanoma): 102% (inactive)
growth (LOX IMVI melanoma): 10.7% (inactive)
growth (SK-MEL-28 melanoma): -18.3% (active)

Nc1nc(SC/C=C/CCl)c2[nH]cnc2n1
growth (HCT-15 colon): 104% (inactive) and 94.2% (inactive)
growth (HT29 colon): 108% (inactive) and 95.5% (inactive)
growth (SNB-19 CNS): 107% (inactive) and 102% (inactive)
growth (U251 CNS): 99.1% (inactive) and 98.1% (inactive)
growth (PC-3 prostate): 99.6% (inactive) and 93.6% (inactive)
growth (SK-MEL-5 melanoma): 103% (inactive) and 114% (inactive)
growth (UACC-62 melanoma): 104% (inactive) and 105% (inactive)
growth (LOX IMVI melanoma): 103% (inactive)
growth (SK-MEL-28 melanoma): 115% (inactive) and 112% (inactive)

O=C1C2=C(C(=O)c3ccccc31)C(O)(S(=O)(=O)O)C(O)(S(=O)(=O)O)C1N=CC=CC21 (centres undefined)
growth (HCT-15 colon): 32.3% (inactive) and 38.7% (inactive)
growth (HT29 colon): 46.6% (inactive) and 21.4% (inactive)
growth (SNB-19 CNS): 43.8% (inactive) and 48.5% (inactive)
growth (U251 CNS): 30.3% (inactive) and 18.7% (inactive)
growth (PC-3 prostate): 31.8% (inactive) and 30.2% (inactive)
growth (SK-MEL-5 melanoma): 26.6% (inactive) and 29.7% (inactive)
growth (UACC-62 melanoma): 51.3% (inactive) and 45.6% (inactive)
growth (LOX IMVI melanoma): 36.7% (inactive) and 24.7% (inactive)
growth (SK-MEL-28 melanoma): 89.2% (inactive) and 73% (inactive)

Cn1c(=O)n(-c2ccc(C(C)(C)C#N)cc2)c2c3cc(-c4cnc5ccccc5c4)ccc3ncc21
growth (HCT-15 colon): 9.69% (active) and 14.5% (inactive)
growth (HT29 colon): 4.74% (active) and -10.5% (active)
growth (SNB-19 CNS): 14.9% (inactive) and 14.7% (inactive)
growth (U251 CNS): 8.23% (active) and 8.1% (active)
growth (PC-3 prostate): 13.2% (inactive) and -18% (active)
growth (SK-MEL-5 melanoma): -62.1% (active) and -89.1% (active)
growth (LOX IMVI melanoma): 1.14% (active) and 2.87% (active)
growth (SK-MEL-28 melanoma): -1.82% (active) and 1.77% (active)

O=C(N/N=C/c1cccc2ccccc12)C1CC1
growth (HCT-15 colon): 107% (inactive) and 113% (inactive)
growth (HT29 colon): 102% (inactive) and 110% (inactive)
growth (SNB-19 CNS): 98.8% (inactive) and 95.1% (inactive)
growth (U251 CNS): 99.7% (inactive) and 100% (inactive)
growth (PC-3 prostate): 100% (inactive) and 102% (inactive)
growth (SK-MEL-5 melanoma): 105% (inactive) and 96.6% (inactive)
growth (UACC-62 melanoma): 92.3% (inactive) and 99.8% (inactive)
growth (LOX IMVI melanoma): 91.8% (inactive)
growth (SK-MEL-28 melanoma): 111% (inactive) and 104% (inactive)

O=C(N/N=C/c1ccc2c(c1)OCO2)c1ccncc1
growth (HCT-15 colon): 106% (inactive) and 104% (inactive)
growth (HT29 colon): 101% (inactive) and 105% (inactive)
growth (SNB-19 CNS): 111% (inactive) and 103% (inactive)
growth (U251 CNS): 104% (inactive)
growth (PC-3 prostate): 104% (inactive) and 88.5% (inactive)
growth (SK-MEL-5 melanoma): 105% (inactive)
growth (UACC-62 melanoma): 91.3% (inactive) and 97.5% (inactive)
growth (LOX IMVI melanoma): 97.4% (inactive) and 101% (inactive)
growth (SK-MEL-28 melanoma): 103% (inactive) and 106% (inactive)

CN(C)CCCNC1=C(Cl)C(=O)c2ccccc2C1=O
growth (HCT-15 colon): -62.2% (active) and -49.3% (active)
growth (SNB-75 CNS): 64.1% (inactive) and 47.8% (inactive)
growth (SNB-19 CNS): 53.1% (inactive) and -9.85% (active)
growth (U251 CNS): -63% (active) and -94.2% (active)
growth (PC-3 prostate): 56.8% (inactive) and 53.6% (inactive)
growth (SK-MEL-5 melanoma): -94.2% (active) and -100% (active)
growth (UACC-62 melanoma): 28.6% (inactive) and -13.8% (active)
growth (LOX IMVI melanoma): -43.5% (active)
growth (SK-MEL-28 melanoma): 83.2% (inactive) and 83.7% (inactive)

CC(=O)Nc1ccc2cc3ccc(NC(C)=O)cc3nc2c1
growth (HCT-15 colon): 103% (inactive) and 106% (inactive)
growth (HT29 colon): 97.3% (inactive) and 90.1% (inactive)
growth (SNB-19 CNS): 79.2% (inactive) and 73.4% (inactive)
growth (U251 CNS): 74.3% (inactive) and 72.3% (inactive)
growth (PC-3 prostate): 75.1% (inactive) and 42.4% (inactive)
growth (SK-MEL-5 melanoma): 92.2% (inactive) and 105% (inactive)
growth (UACC-62 melanoma): 82.2% (inactive) and 85.7% (inactive)
growth (LOX IMVI melanoma): 89% (inactive) and 85.9% (inactive)
growth (SK-MEL-28 melanoma): 110% (inactive) and 139% (inactive)

OC(CSc1ccccc1)CN1CCN(c2cccc(Cl)c2)CC1 (centres undefined)
growth (HCT-15 colon): 105% (inactive) and 101% (inactive)
growth (HT29 colon): 104% (inactive) and 96.5% (inactive)
growth (SNB-19 CNS): 100% (inactive) and 111% (inactive)
growth (U251 CNS): 95% (inactive) and 102% (inactive)
growth (PC-3 prostate): 92.9% (inactive) and 97.8% (inactive)
growth (SK-MEL-5 melanoma): 97.4% (inactive) and 96.8% (inactive)
growth (UACC-62 melanoma): 92.2% (inactive) and 96.9% (inactive)
growth (LOX IMVI melanoma): 96.7% (inactive) and 96.3% (inactive)
growth (SK-MEL-28 melanoma): 103% (inactive) and 99.1% (inactive)

N#C/C(=C1C=C/C(=N/O)C(Br)=C/1)c1ccccc1
growth (HCT-15 colon): 23.1% (inactive)
growth (SNB-75 CNS): 23% (inactive)
growth (SNB-19 CNS): 94.9% (inactive)
growth (U251 CNS): 26.5% (inactive)
growth (PC-3 prostate): 4.02% (active)
growth (SK-MEL-5 melanoma): 53.6% (inactive)
growth (UACC-62 melanoma): 33.1% (inactive)
growth (LOX IMVI melanoma): 1.02% (active)
growth (SK-MEL-28 melanoma): 61.3% (inactive)

O=C1OC(Oc2ccc(Br)cc2)(c2ccccc2)c2ccccc21 (centres undefined)
growth (HCT-15 colon): 69.6% (inactive) and 58.6% (inactive)
growth (HT29 colon): 74.6% (inactive) and 70.6% (inactive)
growth (SNB-19 CNS): 88.8% (inactive) and 102% (inactive)
growth (U251 CNS): 78.9% (inactive) and 58.5% (inactive)
growth (PC-3 prostate): 80.7% (inactive) and 63.6% (inactive)
growth (SK-MEL-5 melanoma): 97.3% (inactive)
growth (UACC-62 melanoma): 73.8% (inactive) and 83.9% (inactive)
growth (LOX IMVI melanoma): 77.5% (inactive) and 83.2% (inactive)
growth (SK-MEL-28 melanoma): 101% (inactive) and 120% (inactive)

C#CCN(C)Cc1ccccc1
growth (HCT-15 colon): 104% (inactive) and 103% (inactive)
growth (HT29 colon): 108% (inactive) and 113% (inactive)
growth (SNB-19 CNS): 102% (inactive)
growth (U251 CNS): 105% (inactive) and 101% (inactive)
growth (PC-3 prostate): 100% (inactive) and 105% (inactive)
growth (SK-MEL-5 melanoma): 102% (inactive) and 106% (inactive)
growth (UACC-62 melanoma): 92.3% (inactive)
growth (LOX IMVI melanoma): 96.9% (inactive) and 102% (inactive)
growth (SK-MEL-28 melanoma): 111% (inactive) and 114% (inactive)

Cc1ccc(S(=O)(=O)Nc2ccc3cc([N+](=O)[O-])ccc3c2[N+](=O)[O-])cc1
growth (HCT-15 colon): 71% (inactive) and 94.2% (inactive)
growth (HT29 colon): 93.3% (inactive) and 114% (inactive)
growth (SNB-19 CNS): 85.6% (inactive) and 96.2% (inactive)
growth (U251 CNS): 82.1% (inactive) and 88.2% (inactive)
growth (PC-3 prostate): 71.7% (inactive) and 73.4% (inactive)
growth (SK-MEL-5 melanoma): 86.1% (inactive)
growth (UACC-62 melanoma): 44% (inactive) and 69.1% (inactive)
growth (LOX IMVI melanoma): 82% (inactive) and 97.3% (inactive)
growth (SK-MEL-28 melanoma): 89.7% (inactive) and 115% (inactive)

O=C(/C=C\c1ccnc2ccccc12)c1ccc([N+](=O)[O-])cc1
growth (HCT-15 colon): 87.9% (inactive) and 69.7% (inactive)
growth (SNB-75 CNS): 110% (inactive) and 86.5% (inactive)
growth (SNB-19 CNS): 90% (inactive) and 86.4% (inactive)
growth (U251 CNS): 95.3% (inactive) and 79.6% (inactive)
growth (PC-3 prostate): 93.8% (inactive) and 74.7% (inactive)
growth (SK-MEL-5 melanoma): 67.4% (inactive) and 53.8% (inactive)
growth (UACC-62 melanoma): 82.6% (inactive) and 70.7% (inactive)
growth (LOX IMVI melanoma): 52.1% (inactive) and 9.87% (active)
growth (SK-MEL-28 melanoma): 104% (inactive) and 92.1% (inactive)

COc1ccc(Cn2c(NCCN=C(N)N)nc(=O)n(Cc3ccc(F)cc3)c2=O)cc1
growth (HCT-15 colon): 103% (inactive) and 106% (inactive)
growth (SNB-75 CNS): 55.1% (inactive) and 22.7% (inactive)
growth (SNB-19 CNS): 77.6% (inactive) and 78.7% (inactive)
growth (U251 CNS): 81.7% (inactive)
growth (PC-3 prostate): 83% (inactive) and 87.1% (inactive)
growth (SK-MEL-5 melanoma): 98.7% (inactive) and 99.9% (inactive)
growth (UACC-62 melanoma): 112% (inactive) and 98.4% (inactive)
growth (LOX IMVI melanoma): 96.2% (inactive)
growth (SK-MEL-28 melanoma): 103% (inactive) and 97.9% (inactive)

S=C(S)N1CCCC1
growth (HCT-15 colon): 107% (inactive)
growth (HT29 colon): 76.7% (inactive) and 22.4% (inactive)
growth (SNB-19 CNS): 99.1% (inactive) and 100% (inactive)
growth (U251 CNS): 85.1% (inactive) and 49% (inactive)
growth (PC-3 prostate): 84.7% (inactive) and 82.8% (inactive)
growth (SK-MEL-5 melanoma): 79.7% (inactive) and 67.8% (inactive)
growth (UACC-62 melanoma): 90.9% (inactive) and 105% (inactive)
growth (LOX IMVI melanoma): 108% (inactive) and 90.2% (inactive)
growth (SK-MEL-28 melanoma): 95.1% (inactive) and 107% (inactive)
